Experimental data published in the supplement of paper PMC6089552.
The campaign covered roughly 3,200 compounds. About 300 (9.4%) showed activity. What follows is part of a selection rich in actives, with near analogues and random picks from the rest.

Tested on: A673/TR/shEF
Test: cell viability (LOESS-normalised, relative to median of negative controls) (log2 ratio); higher = more viable cells (less compound effect), active = hit call of the paper (over 3 MAD below the median)
Details: library screen: screen1, treatment time: 72 h
Procedure, shortened: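 Doxycycline, present or absent from 24 h before compounds, was used to induce EWS-FLI1 shRNA knockdown in A673/TR/shEF Ewing sarcoma cells at 1,500 per well in 384-well plates. Cells then received library compounds at two or more concentrations, or DMSO controls, for three days. Viability was measured by CellTiter-Glo luminescence on an Envision reader, and per-plate LOESS correction, division by the negative-control median and log2 transformation followed.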

[1] = 0.25 µM, EWS-FLI1 expression: high (no doxycycline)
[2] = 0.25 µM, EWS-FLI1 expression: low (doxycycline-induced shRNA knockdown)
[3] = 2.5 µM, EWS-FLI1 expression: high (no doxycycline)
[4] = 2.5 µM, EWS-FLI1 expression: low (doxycycline-induced shRNA knockdown)

Measured: cell viability (log2)

COc1ccc(-c2c(OC)c3c(OC)c4c(cc3oc2=O)OC(C)(C)C=C4)cc1
inactive: [1] 0.0786 | [2] 0.00334 | [3] 0.211 | [4] 0.00828

CCN(CCCc1ccccc1)CCCc1ccccc1
inactive: [1] 0.0709 | [2] 0.129 | [3] 0.11 | [4] 0.151

C=C(C)C1Cc2c(ccc(C(=O)O)c2O)O1 (configuration not stated)
inactive: [1] 0.0493 | [2] -0.00474 | [3] 0.106 | [4] 0.105

COc1ccc(OC)c(C2NC(=O)NC(C)=C2C(=O)Nc2ccccc2Cl)c1 (configuration not stated)
inactive: [1] 0.0793 | [2] 0.107 | [3] 0.0921 | [4] 0.116

COc1ccc(CN2CCN(Cc3ccc([N+](=O)[O-])cc3)CC2)cc1OC
inactive: [1] 0.0472 | [2] 0.118 | [3] 0.097 | [4] 0.0942

COC(=O)Nc1ccc(S(=O)(=O)N2C(C)CCCC2C)cc1 (configuration not stated)
inactive: [1] 0.0592 | [2] 0.103 | [3] 0.0767 | [4] 0.0829

COc1cc(C2NC(=S)NC(C)=C2C(=O)Nc2cccc(Cl)c2)cc(OC)c1OC (configuration not stated)
inactive: [1] 0.123 | [2] 0.0893 | [3] 0.204 | [4] 0.0553

Cc1cc(Nc2ccc(O)cc2)n2c(nc3ccccc32)c1C#N
inactive: [1] 0.079 | [2] 0.0759 | [3] 0.0987 | [4] 0.0687

COCCOC(=O)C1=C(C)NC2=C(C(=O)CCC2)C1c1ccc(C)s1 (configuration not stated)
inactive: [1] -0.0698 | [2] 0.0631 | [3] 0.0308 | [4] 0.207

CC(=O)O[C@@H]1CC[C@@]2(C)C(C[C@@H](OC(C)=O)[C@@]3(C)C4=CC(=O)O[C@@H](c5ccoc5)[C@]4(C)CCC23)C1(C)C (some centres not stated)
inactive: [1] -0.00795 | [2] 0.0487 | [3] 0.121 | [4] 0.0464

CC(C)CCCC(C)C1CCC2C3CC=C4CC(=O)CCC4(C)C3CCC12C (configuration not stated)
inactive: [1] 0.0196 | [2] 0.0967 | [3] 0.0967 | [4] 0.133

COc1ccc2c(c1)O[C@H]1c3ccc(O)cc3OC[C@@H]21
inactive: [1] 0.225 | [2] 0.129 | [3] 0.184 | [4] 0.206

CC(C)(O)[C@H]1CC[C@]2(C)[C@H]3CC[C@@H]4[C@@]5(C)CCCC(C)(C)[C@@H]5[C@@H](O)C[C@@]4(C)[C@]3(C)CC[C@@H]12
inactive: [1] 0.0136 | [2] 0.0775 | [3] 0.0306 | [4] 0.112
